An excerpt weighted towards active compounds, which were near 19% of everything screened.
HT1080 IDH1KD tx = HT-1080 IDH1 knockdown cell toxicity (counter line); HT-1080 IDH1 knockdown viability, ATP luminescence, 48 h; Potency, µM (top dose mostly 46.1 µM), for the others: at the highest dose activity, negative = toxicity, most hits filed as cytotoxic; actives 2% (n = 360,000); AID 686971;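 also: potency is read from the fitted curve at half-maximal effect; 0% = DMSO wells and -100% = cell-free medium wells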
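Luminescent ATP read-out (CellTiter-Glo, 10 min at room temperature) after 48 h compound exposure at 37 °C gave viability of IDH1-knockdown HT-1080 cells. Activity was normalised to DMSO and cell-free wells, then fitted as concentration-response curves.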
HT1080NT lethal = kills 2HG-producing HT-1080-NT fibrosarcoma cells; HT-1080-NT fibrosarcoma viability, CellTiter-Glo ATP luminescence, 48 h; Potency, µM (doses to about 46.1 µM), for the others: at the highest dose activity, negative = less viability, most hits filed as cytotoxic; actives 1.6% (n = 360,000); AID 686970;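 also: NT is the 2HG producing partner of a matched IDH1 knockdown line; potency is read from the fitted curve at half-maximal effect; 0% = DMSO-treated cells and -100% = media-only wells without cells; nearly all actives have a fitted effect of over 55% in size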
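HT-1080-NT fibrosarcoma cells (2HG-overproducing), 750 cells/well in RPMI with 5% FBS, dosed after 2 h and incubated 48 h at 37C. CellTiter-Glo luminescence normalized to DMSO and no-cell wells; concentration-response curves fitted and classed.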
DT40 TDP1 no CPT = qHTS for Inhibitors of human tyrosyl-DNA phosphodiesterase 1 (TDP1): qHTS in cells in absence of CPT; DT40 Tdp1-/- hTDP1 cells, no CPT, ATP luminescence, 48 h; Potency, µM (doses to about 46.2 µM), inactives show at the highest dose activity change, negative = growth inhibition, actives largely listed as inhibitors; actives 15% (n = 420,000); AID 686978, 2013; also: potency is read from the fitted curve at half-maximal effect; nearly all actives have a fitted effect of over 55% in size
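Readout: luminescence from CellTiter-Glo after 30 min in the dark at RT. Cells: DT40 Tdp1-/- with stable hTDP1, 400/well. Exposure: compounds alone, ≥48 hr, 37 °C.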
DT40 TDP1 CPT = growth inhibition of DT40 Tdp1-/-;hTDP1 cells with camptothecin (screen for TDP1 inhibitors); chicken DT40 Tdp1-/-;hTDP1 cells + 20 nM CPT, ATP luminescence, 48 h; Potency, µM (top dose mostly 46.2 µM), for the others: top-dose activity change, negative = growth inhibition, most hits filed as inhibitors; actives 12% (n = 420,000); AID 686979; also: potency is read from the fitted curve at half-maximal effect; nearly all actives have a fitted effect of over 55% in size
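Chicken DT40 Tdp1-/- cells stably complemented with human TDP1 were seeded at 400 cells/well in medium containing 20 nM camptothecin, exposed to pin-transferred compounds, and grown at 37 °C for at least 48 hr. Viability was read as ATP luminescence.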
IL-1B inflam inh = blocks inflammasome-driven IL-1 beta release; actives 4.7% (n = 360,000); activity change, % at 57.5 µM; THP-1 LPS/ATP IL-1B secretion, AlphaLISA, 16 h; active compounds read low; AID 743279; in the data active = activity change below about -50%; inconclusive = mostly about -30% to -49%
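Secreted IL-1B measured by AlphaLISA bead assay after 16 h compound exposure of THP-1 cells; compounds (final up to 57.5 uM) added 1 h before LPS (250 ng/mL) and ATP (1.25 mM) stimulation; lower signal means less secretion.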
* = called active by the depositor; [ ] = dose if it differs, or a comment. Unless noted, calls follow the shape of the dose curve; as a rule, active = well fitted curve in the direction sought with a large enough effect; inconclusive = small, poorly fitted or top-dose-only effect, or another doubt; inactive = no such curve, though single readings can be large; an effect the other way counts as inactive or inconclusive. Unless noted, % is scaled to controls: 0 for no effect and ±100 for the full control effect.

`O=C1NC2(CCCCC2)C(=O)N1c1ccc(Cl)cc1` gave HT1080 IDH1KD tx 3%, HT1080NT lethal 4%, DT40 TDP1 no CPT 13%, DT40 TDP1 CPT -1% and IL-1B inflam inh -4.
For COc1ccccc1NC(=O)Nc1ccc(NC(=O)c2ccccc2O)cc1 the results were HT1080 IDH1KD tx -15%, HT1080NT lethal -10%, DT40 TDP1 no CPT 29µM*, DT40 TDP1 CPT -27% and IL-1B inflam inh inconclusive.
Screening CN(C)CCCNc1nc2cc(-c3cccc(Cl)c3)sc2c(=O)n1C returned HT1080 IDH1KD tx 16µM*, HT1080NT lethal inconclusive, DT40 TDP1 no CPT inconclusive, DT40 TDP1 CPT inconclusive and IL-1B inflam inh -25.
`CCOC(=O)/C(=N\Nc1ccc(Br)cc1)N1CCN(c2ccccc2OC)CC1` gave HT1080 IDH1KD tx -13%, HT1080NT lethal -1%, DT40 TDP1 no CPT -23%, DT40 TDP1 CPT -7% and IL-1B inflam inh -6.
Screening O=C1NC(c2ccc(Br)cc2)Nc2ccccc21 (configuration not stated) returned HT1080 IDH1KD tx 12µM*, HT1080NT lethal 5.8µM*, DT40 TDP1 no CPT 3.7µM*, DT40 TDP1 CPT 6.5µM* and IL-1B inflam inh 51.
Screening Cc1cccc(-c2nc(CN3CCCC(C(=O)N4CCN(c5cc(Cl)ccc5C)CC4)C3)c(C)o2)c1 (configuration not stated) returned DT40 TDP1 no CPT 21µM* and DT40 TDP1 CPT 16µM*.
O=C(On1c(-c2ccccc2)nc2ccccc2c1=O)c1ccco1 was read as HT1080 IDH1KD tx -15%, HT1080NT lethal -25%, DT40 TDP1 no CPT 23µM*, DT40 TDP1 CPT 23µM* and IL-1B inflam inh -25.
For CSc1ccc(NS(=O)(=O)c2ccc(-n3cnnn3)cc2)cc1 the results were HT1080 IDH1KD tx -2%, HT1080NT lethal -2%, DT40 TDP1 no CPT 21µM*, DT40 TDP1 CPT inconclusive and IL-1B inflam inh -6.
Cc1ccc(OCC(=O)N(Cc2ccc(C)o2)C2CCS(=O)(=O)C2)cc1 (configuration not stated) was read as HT1080 IDH1KD tx 10%, HT1080NT lethal 9%, DT40 TDP1 no CPT 2%, DT40 TDP1 CPT -15% and IL-1B inflam inh 8.
Screening COCCNC(=O)CN1CCN(S(=O)(=O)c2ccc3c(c2)CCCC3)CC1 returned HT1080 IDH1KD tx -3%, HT1080NT lethal 6%, DT40 TDP1 no CPT -12%, DT40 TDP1 CPT -9% and IL-1B inflam inh 18.
Screening Cc1ccnc(N2CCCC(C(=O)Nc3cccc(C)c3C)C2)n1 (configuration not stated) returned HT1080 IDH1KD tx 0%, HT1080NT lethal 10%, DT40 TDP1 no CPT -22%, DT40 TDP1 CPT -4% and IL-1B inflam inh 2.
For Cc1cc(C)nc(-n2nc(C)c3c2N(Cc2ccccc2)C(=O)CC3c2ccc(Cl)cc2)n1 (configuration not stated) the results were DT40 TDP1 no CPT inconclusive and DT40 TDP1 CPT 16µM*.
Cc1ccc(CNC(=O)c2oc3c(c2C)-c2nn(Cc4ccc(Cl)cc4)cc2CC3)cc1 was read as DT40 TDP1 no CPT 9.2µM* and DT40 TDP1 CPT 10µM*.
O=C(CS(=O)(=O)c1nc(-c2ccc(Cl)cc2)cn1-c1ccccc1)Nc1ccc(F)cc1F was read as DT40 TDP1 no CPT inconclusive and DT40 TDP1 CPT 18µM*.
`COc1ccc(/C=N\NC(=O)c2cc3c(ccc4ccccc43)o2)cc1O` gave HT1080 IDH1KD tx 4.6µM*, HT1080NT lethal inconclusive, DT40 TDP1 no CPT inconclusive, DT40 TDP1 CPT inconclusive and IL-1B inflam inh -5.
Screening O=C(Nc1ccc(Cl)c([N+](=O)[O-])c1)C(Sc1ccccc1)c1ccccc1 (configuration not stated) returned HT1080 IDH1KD tx 21µM*, HT1080NT lethal inconclusive, DT40 TDP1 no CPT inconclusive, DT40 TDP1 CPT inconclusive and IL-1B inflam inh -83*.
CC(C)(C)c1cc(Cl)ccc1OCCOCCN1CCCC1 was read as HT1080 IDH1KD tx 18µM*, HT1080NT lethal 15µM*, DT40 TDP1 no CPT 13µM*, DT40 TDP1 CPT inconclusive and IL-1B inflam inh -75*.
Screening O=C(CCOc1ccccc1)N(Cc1cccnc1)c1nc2c(Cl)cccc2s1 returned DT40 TDP1 no CPT 2.1µM* and DT40 TDP1 CPT 1.3µM*.
Screening CC(C)CCNC(=O)C(=O)NCC1OCCCN1S(=O)(=O)c1cccs1 (configuration not stated) returned HT1080 IDH1KD tx 8%, HT1080NT lethal 11%, DT40 TDP1 no CPT -21%, DT40 TDP1 CPT -6% and IL-1B inflam inh 18.
NC(=O)c1cc([N+](=O)[O-])c(Cl)cc1NCc1cccnc1 was read as HT1080 IDH1KD tx -6%, HT1080NT lethal 4%, DT40 TDP1 no CPT inconclusive, DT40 TDP1 CPT inconclusive and IL-1B inflam inh -77*.
For CCCCC/C=C\C\C=C/C=C/C=C/[C@@H](SC[C@H](N)C(=O)O)[C@@H](O)CCCC(=O)O the results were DT40 TDP1 no CPT 19%[0.628 µM] and DT40 TDP1 CPT 12%[0.628 µM].
`COc1ccccc1-c1csc(C(O)(c2ccccc2)C(F)(F)F)n1` (configuration not stated) gave HT1080 IDH1KD tx inconclusive, HT1080NT lethal inconclusive, DT40 TDP1 no CPT 18µM*, DT40 TDP1 CPT inconclusive and IL-1B inflam inh 8.
For Cc1nc2ncnn2c(N2CCC(C(=O)NC3CCCC3)CC2)c1Cc1ccccc1 the results were HT1080 IDH1KD tx -26%, HT1080NT lethal -13%, DT40 TDP1 no CPT -30%, DT40 TDP1 CPT -29% and IL-1B inflam inh -18.
`CN(C)CCNC(=O)CCCn1c(=O)c2cccn2c2ccccc21` gave DT40 TDP1 no CPT -3% and DT40 TDP1 CPT 15%.
O=C(Nc1cc(Cl)ccc1-n1cncn1)c1cccs1 was read as HT1080 IDH1KD tx -6%, HT1080NT lethal -6%, DT40 TDP1 no CPT 1%, DT40 TDP1 CPT -6% and IL-1B inflam inh -5.
`CCCN1CCN(CCCNC(=O)c2ccc3nc(N4CCC(C)CC4)sc3c2)CC1` gave HT1080 IDH1KD tx -25%, HT1080NT lethal -9%, DT40 TDP1 no CPT inconclusive, DT40 TDP1 CPT -20% and IL-1B inflam inh -8.
`CCN1C(=O)[C@H]2[C@@H](c3ccc(-c4ccc(OC)cc4)c(OC)c3)N[C@@](CC(C)C)(C(=O)OC)[C@H]2C1=O` gave HT1080 IDH1KD tx -3%, HT1080NT lethal 7%, DT40 TDP1 no CPT inconclusive, DT40 TDP1 CPT inconclusive and IL-1B inflam inh -5.
